This passage reports inhibition results from PubChem BioAssay AID624330 (Southern Research Specialized Biocontainment Screening …, 2012).

SMILES strings stand for the structures. About 2,100 (0.62%) of roughly 340,000 compounds were called active.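 The calls were made as follows: active = first-screen hits whose inhibition reached a set limit at any dose in the follow-up dose series; inconclusive = inhibition above the set first-screen limit but never retested; inactive = the rest.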 Not all results are given here. Entries with a potency or affinity are not part of this list.

In general, inhibition refers to the relative decrease from the control value, in per cent.

For this test, the target named is Rac GTPase-activating protein 1 (Homo sapiens) (UniProt Q9H0H5). Description: blockers of MgcRacGAP-driven Rac1 GTP hydrolysis – biochemical, ADP Hunter fluorescence, primary and confirmatory, confirmation (AID 624330).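 Also: fluorescence reports GDP produced by GAP-driven GTP hydrolysis.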 The conditions noted are these: MgcRacGAP-stimulated Rac1 GTP hydrolysis, at 30 µM, stronger effect = higher value, GST-tagged Rac1 F28L mutant substrate.
Chain of Rac GTPase-activating protein 1 (Homo sapiens) (Q9H0H5 whole entry, looked up): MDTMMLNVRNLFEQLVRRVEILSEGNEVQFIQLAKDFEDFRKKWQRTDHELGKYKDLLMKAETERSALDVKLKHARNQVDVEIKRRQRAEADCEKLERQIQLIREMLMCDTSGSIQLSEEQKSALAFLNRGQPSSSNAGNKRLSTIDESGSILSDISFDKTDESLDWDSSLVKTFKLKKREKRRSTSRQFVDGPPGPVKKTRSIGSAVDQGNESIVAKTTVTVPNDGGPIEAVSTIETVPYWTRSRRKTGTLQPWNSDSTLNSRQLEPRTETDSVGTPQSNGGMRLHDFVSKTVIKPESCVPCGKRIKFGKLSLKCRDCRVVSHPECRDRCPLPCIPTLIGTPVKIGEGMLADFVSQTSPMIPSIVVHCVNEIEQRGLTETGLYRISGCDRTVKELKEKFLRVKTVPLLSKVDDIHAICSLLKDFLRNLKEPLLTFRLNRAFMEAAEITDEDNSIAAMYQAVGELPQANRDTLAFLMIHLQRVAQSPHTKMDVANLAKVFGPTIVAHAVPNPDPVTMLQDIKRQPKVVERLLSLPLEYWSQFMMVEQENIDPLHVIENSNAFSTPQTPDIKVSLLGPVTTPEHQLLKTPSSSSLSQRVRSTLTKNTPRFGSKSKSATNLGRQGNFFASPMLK
In the case of `O=C(Nc1cccc(-c2cccc(Cl)c2)c1)C1CCN(Cc2ccccn2)CC1`, the inhibition was 2.6% (inactive). For `CC(NS(=O)(=O)CCNC(=O)c1ccccc1)c1ccccc1` (centres undefined), the inhibition is 4.33% (inactive).

As for `CC(=O)Nc1ccc(S(=O)(=O)N[C@@H](C)C(=O)OCC(=O)c2ccc(Br)s2)cc1`, the inhibition was 16.7% (inactive). In the case of `CCn1nnnc1Oc1ccc(Cl)cc1` it was 1.61% (inactive); in that of `C(=N/n1c2ccccc2c2ccccc21)/c1ccco1`, 14.3% (inactive). As to `S=c1[nH]nc(-c2ccccc2)n1/N=C/C=C/c1ccco1`, the inhibition is 30.9% (inactive). In the case of `Cc1nnc(C)n1/N=C/c1ccc(C(=O)O)cc1`, the inhibition was 7.46% (inactive).

Turning to `Oc1ccccc1/C=N/n1c2ccccc2c2ccccc21`, the inhibition was 8.39% (inactive).

For `COc1cccc(/C=N/n2c(SC)nnc2-c2ccccc2)c1O`, the inhibition is 22.8% (inactive).

Take `Cc1ccc(CN2CCN(/N=C/c3ccc(C(=O)O)cc3)CC2)cc1`: the inhibition is 8.13% (inactive). Take `S=c1[nH]nc(-c2cccnc2)n1/N=C/C=C/c1ccco1`: the inhibition was 21.5% (inactive). Consider `Cc1cc(C)n(-c2nnc(C)n2/N=C/c2ccco2)n1`, for which the inhibition is 2.53% (inactive). For `NC(=O)COC(=O)c1cccc(S(=O)(=O)N2CCN(c3ccccc3)CC2)c1`, the inhibition is 7.91% (inactive).

`Cc1ccc(OCC(=O)NNC(=O)c2ccc(NC(=O)C3CC3)cc2)c(C)c1`: the inhibition is 7.97% (inactive). As to `CC(=O)c1cccc(NS(=O)(=O)c2c(C)n[nH]c2C)c1`, the inhibition is 7.62% (inactive). Consider `CC(=O)Nc1ccc2c(c1)N(S(=O)(=O)c1cccs1)CCC2`, for which the inhibition was 4.49% (inactive). For the compound `CC(C)OCCCNC(=O)c1ccc(CS(=O)(=O)Cc2ccccc2F)o1`, the inhibition is 3.97% (inactive).

As for `Cc1nc(N2CCN(c3ccccc3)CC2)nc2c1C(=O)CCC2`, the inhibition was 5.63% (inactive). In the case of `CCN1C(=O)/C(=C/c2c(C)nn(C)c2C)SC1=S` it was 0.43% (inactive); in that of `O=C(O)c1ccc(Nc2ncnc3ccccc23)cc1`, 7.58% (inactive); in that of `Cc1cccc(NC(=O)CNC(=O)COC(=O)c2ccco2)c1C`, -0.7% (inactive). Take `c1ccc(C[C@H]2CN=C(Nc3ccccc3)N2CC2CCCCC2)cc1`: the inhibition is 3.05% (inactive). `Cc1ccccc1-n1nc(C(=O)O)cc1-c1ccccc1`: the inhibition was 3.4% (inactive). In the case of `O=C(NCCc1ccccc1)c1ccc(-c2ccccc2Cl)o1` it was 5.22% (inactive). For `Cc1nnc(C)n1/N=C/C=C/c1ccccc1`, the inhibition was 1.05% (inactive).

Take `S=c1[nH]nc(-c2cccnc2)n1/N=C/C=C/c1ccccc1`: the inhibition is 5.39% (inactive). In the case of `Cc1nnc(C)n1/N=C/c1ccccc1` it was 6.18% (inactive); in that of `Cc1ccc(/C=N/n2c(-c3ccncc3)n[nH]c2=S)cc1`, 5.7% (inactive); in that of `CC1CCN(C(=O)C2CCN(S(=O)(=O)c3cccs3)CC2)CC1`, 6.45% (inactive).

Turning to `CCc1cc(C(=O)N2CCCC(C(=O)c3cccc(OC(C)C)c3)C2)n(C)n1` (centres undefined), the inhibition is 9.3% (inactive). Consider `Cc1ccc2c(CC(=O)N3CCN(S(=O)(=O)c4ccccc4)CC3)coc2c1`, for which the inhibition was 5.1% (inactive). The figure for `COc1ccc2c(CC(=O)N3CCN(S(=O)(=O)c4ccc(F)cc4)CC3)coc2c1` is 1.15% (inactive); for `N#Cc1ccccc1S(=O)(=O)N1CCN(C(=O)Cc2n[nH]c(=O)c3ccccc23)CC1` it is 1.94% (inactive); for `N#Cc1ccccc1S(=O)(=O)N1CCN(C(=O)CCc2ccccc2)CC1` it is 6.33% (inactive). As to `CCCn1c(N2CCN(C(=O)/C=C/C(=O)O)CC2)nc2ccccc21`, the inhibition is 10.8% (inactive). As to `NC(=O)COC(=O)CCSc1ccc(Cl)cc1`, the inhibition was 5.12% (inactive).

Turning to `COC/C=C/C1=CC2=CC(=O)C(C)(OC(=O)c3cnc4ccccc4n3)C(=O)C2=CN1Cc1ccco1` (centres undefined), the inhibition is 11% (inactive). As to `COc1nonc1NC(=O)CSc1nc2ccccc2[nH]1`, the inhibition is 9.74% (inactive). The figure for `c1ccc(Nc2cccc(Nc3ccccc3)c2)cc1` is 19.8% (inactive). On to `Oc1cccc(Nc2c3ccccc3nc3ccccc23)c1`, for which the inhibition was 16.7% (inactive). For `OC1(CC#CCN2CCCCC2)c2ccccc2-c2ccccc21`, the inhibition was 11.1% (inactive).

With `O=C(c1ccco1)N1N=C2CCCCCC2C1(O)C(F)(F)F` (centres undefined), the inhibition was 1.94% (inactive). As to `Cc1ccc(OCCOCCN2CCN(C)CC2)c([N+](=O)[O-])c1`, the inhibition was 31.9% (inactive). Consider `Cc1ccc(OCCN2CCNCC2)c([N+](=O)[O-])c1`, for which the inhibition was 21.6% (inactive). Take `C=CCNCCCCOc1ccc(C)cc1[N+](=O)[O-]`: the inhibition was 14% (inactive). As to `Cc1ccc(OCCOCCNC(C)(C)C)c([N+](=O)[O-])c1`, the inhibition is 29.6% (inactive). For `Cc1cc(C)n(CCCN2CCC(C(=O)Nc3cccc(-c4cccc(F)c4)c3)CC2)n1`, the inhibition is 11.5% (inactive). Regarding `Cc1ccccc1C(=O)NC1CC2CCCC(C1)N2Cc1ccccc1Cl` (centres undefined), the inhibition was 11.5% (inactive).

Regarding `Cc1c(C(=O)NCC(c2ccco2)N(C)C)oc2c(Cl)cccc12` (centres undefined), the inhibition was 5.84% (inactive). As to `COc1cc2c(cc1OC)C1=C(C#N)CC/C(=N\S(=O)(=O)c3cccc(Cl)c3)N1CC2`, the inhibition is 4.99% (inactive).

`CC(C)CNC(=O)CN1C(=O)NC2(CCc3ccccc32)C1=O` (centres undefined): the inhibition is 10.8% (inactive). Regarding `CN1C(=O)/C(=C\C=C2/CCCN2C)N(C)C1=S`, the inhibition was 28.8% (inactive). The figure for `CN1CCS/C1=C\C=C1/SC(=S)N(CC(=O)O)C1=O` is 16.9% (inactive). In the case of `CCN1C(=O)/C(=C/C=C2/CCCN2C)OC1=S`, the inhibition is 5.72% (inactive). Consider `CN1C(=O)/C(=C/C=C2\SCCN2C)OC1=S`, for which the inhibition is 8.62% (inactive). In the case of `Cc1ccc(S(=O)(=O)N2CCN(CN3C(=O)CC4(CCCC4)C3=O)CC2)cc1`, the inhibition was 1.32% (inactive).

For the compound `CCOc1ccc(/C=N/n2nnnc2N)cc1OCC`, the inhibition was 9.77% (inactive).

Regarding `C=CCOc1ccc(/C=N/n2nnnc2N)cc1OC`, the inhibition was 12.5% (inactive).

For `COc1ccc(/C=N/n2nnnc2N)cc1OC`, the inhibition is 8.91% (inactive). Regarding `COc1cc(/C=N/n2c(C3CCCCC3)n[nH]c2=S)cc(OC)c1O`, the inhibition is 15.8% (inactive). Turning to `COc1cc(/C=N/n2c(C3CCCCC3)n[nH]c2=S)cc(Br)c1O`, the inhibition was 12.6% (inactive).

With `COc1cc(/C=N/n2nnnc2N)ccc1OC(C)=O`, the inhibition was 23.6% (inactive). In the case of `O=C(/C=C\c1ccco1)NC(=S)Nc1ccccc1O` it was 15.2% (inactive); in that of `COc1cccc(NC(=S)NC(=O)c2cccnc2)c1`, 13.8% (inactive); in that of `CN(C)C1=NCCN1CCCC1CCCC1`, 4.05% (inactive). For the compound `CC(C)N(Cc1nccn1C)C(=O)C1CCC(=O)N(CCc2ccccc2)C1` (centres undefined), the inhibition was 12.2% (inactive). As for `Cc1ccc(/C(N)=N/OC(=O)CCCc2ccccc2)cc1`, the inhibition was 7.16% (inactive). In the case of `COc1ccc2c(N)c(C(=O)NN)[nH]c2c1`, the inhibition was 27.6% (inactive). For `CCOC(=O)Nc1c(C(=O)OC)[nH]c2cccc(OC)c12`, the inhibition was 9.48% (inactive). For `COC(=O)c1cc(S(=O)(=O)NC2CCC(C)CC2)cn1C` (centres undefined), the inhibition is 0.48% (inactive). Consider `Cc1ccc(OCCC(=O)OCC(=O)NC(=O)NCc2ccccc2)cc1`, for which the inhibition is 3.66% (inactive). Regarding `CN=c1scc(-c2cccs2)n1/N=C/c1ccccc1O`, the inhibition was 23.1% (inactive). The figure for `Cc1ccc(CN2CCN(/N=C/c3ccc(O)c(O)c3)CC2)cc1` is 31.8% (inactive); for `CN=c1scc(C)n1/N=C/c1ccc(O)c(O)c1O` it is -36.1% (inactive); for `CCN=c1scc(C)n1/N=C/c1ccsc1` it is 25.8% (inactive).

Take `Cc1nnc(C)n1/N=C/c1ccc(O)cc1`: the inhibition was 13% (inactive). On to `CN=c1scc(C)n1/N=C/c1ccc2c(c1)OCO2`, for which the inhibition is 18.6% (inactive). As for `Cn1nnnc1SCCNCc1cccnc1`, the inhibition is -1.39% (inactive). For the compound `COC(=O)c1ccc(NC(=O)C(=O)N2CCN(C(=S)Nc3cccc(OC)c3)CC2)cc1`, the inhibition was 7.83% (inactive). Turning to `Cc1ccc(C)c(C(=O)C(C)Sc2nc3nn(-c4ccccc4)c(=O)c-3c3n2CCCCC3)c1` (centres undefined), the inhibition was -2.59% (inactive). In the case of `Cc1ccc2nsnc2c1NC(=O)COc1ccccc1F` it was 11.1% (inactive); in that of `CC(=O)c1ccc(NC(=S)NC(=O)/C=C/c2ccco2)cc1`, 21.8% (inactive). As for `O=C(/C=C/c1ccco1)NC(=S)Nc1ccccc1`, the inhibition is 10.7% (inactive). For `O=C(/C=C/c1ccco1)NCCc1ccccc1`, the inhibition was 6.75% (inactive).

Regarding `O=C(O)CCCCCNC(=O)/C=C/c1ccco1`, the inhibition is 5.1% (inactive). As for `COc1ccccc1OCC(=O)Nc1cc(C(F)(F)F)ccc1-n1cncn1`, the inhibition was 0.07% (inactive). Regarding `COc1cccc(C#Cc2c(C=O)n(C)c3ccccc23)c1`, the inhibition is 8.82% (inactive). The figure for `Cc1cn(CC(=O)NCc2ccc(N(C)C)cc2)c(=O)[nH]c1=O` is 11.4% (inactive); for `CCOc1ccc(CNC(=O)c2ccc3c(c2)N(CC)CCS3)cc1` it is 14% (inactive); for `O=C(O)c1ccccc1Nc1cccc(C(F)(F)F)c1` it is 8.9% (inactive). Turning to `Nc1cccc(Nc2ccccc2)c1`, the inhibition is 8.97% (inactive). Consider `c1ccc(Nc2cccc3c(Nc4ccccc4)cccc23)cc1`, for which the inhibition was 8.14% (inactive). `Nc1ccc(Nc2ccccc2N)cc1`: the inhibition is 24.3% (inactive). Turning to `Nc1cc(C(=O)O)ccc1Nc1ccccc1`, the inhibition is 25.7% (inactive). On to `Nc1cc(C(F)(F)F)ccc1Nc1ccccc1`, for which the inhibition is 6.27% (inactive). With `CCOc1cc(N2CCOCC2)c(OCC)cc1NC(=O)COC(=O)c1ccc(Cl)nc1`, the inhibition was 1.55% (inactive). The figure for `O=C(Nc1cccc(-c2csc(Nc3ccc(Cl)cc3)n2)c1)c1ccccc1` is 2.45% (inactive); for `N#Cc1c(-c2ccccc2)cc(C2CC2)nc1SCC(=O)O` it is 12.8% (inactive); for `COc1ccc(/C=N/Nc2nn3cnnc3c3ccccc23)cc1` it is 13.1% (inactive). For `Oc1cccc(/C=N/Nc2nn3cnnc3c3ccccc23)c1`, the inhibition was 24.6% (inactive).

Take `COc1ccc(OC)c(/C=N/Nc2nncn2/N=C/c2cc(OC)ccc2OC)c1`: the inhibition was 6.03% (inactive). The figure for `COc1cccc(/C=N/Nc2nn3cnnc3c3ccccc23)c1` is 19.3% (inactive). As to `COc1cc(/C=N\Nc2nncn2N)ccc1OC(C)=O`, the inhibition is -4.26% (inactive). The figure for `COc1cccc(/C=N/Nc2nn3cnnc3c3ccccc23)c1O` is 7.65% (inactive).
